From PubChem BioAssay (NCATS)
Records with an inconclusive call do not appear. Calls of active or inactive are those of the source. Calls follow the shape of the dose curve; as a rule, active = well fitted curve in the direction sought with a large enough effect; inconclusive = small, poorly fitted or top-dose-only effect, or another doubt; inactive = no such curve, though single readings can be large; an effect the other way counts as inactive or inconclusive.

What was measured:
[1] = qHTS of pediatric cancer cell lines to identify multiple opportunities for drug repurposing: Primary screen for OHS-50 cells (AID 1347103); also: nearly all actives have a fitted effect of over 40% in size; also: potency is read from the fitted curve at half-maximal effect;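 as to activity change, negative = cytotoxic: plate controls were DMSO neutral control for no effect and bortezomib positive control for full effect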
Outline: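 Cells (500-1,000/well) rested 5 h, then received compounds for 48 h; metabolically active cells were measured by CellTiter-Glo luminescence. Final concentrations spanned up to 46 µM (MIPE, 11-point) or 0.59 nM-46 µM (NPC, 8-point) in primary screens, 11-point in follow-ups.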

[2] = qHTS of pediatric cancer cell lines to identify multiple opportunities for drug repurposing: Primary screen for MG 63 (6-TG R) cells (AID 1347105); also: nearly all actives have a fitted effect of over 50% in size; also: potency is read from the fitted curve at half-maximal effect; as to activity change, negative = cytotoxic: % is scaled to controls: 0 for no effect and ±100 for the full control effect
Outline: (§1)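 Readout: CellTiter-Glo luminescence, 48 h treatment. Controls DMSO (neutral) and bortezomib 2.3 µM final (positive). Potency and efficacy taken from primary-screen concentration-response curves.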

[3] = qHTS of pediatric cancer cell lines to identify multiple opportunities for drug repurposing: Primary screen for control Hh wild type fibroblast cells (AID 1347106);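 also: % is scaled to controls: 0 for no effect and ±100 for the full control effect; a drop in luminescence marks cytotoxicity and a rise apparent proliferation; nearly all actives have a fitted effect of over 55% in size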
Outline: (§2)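 Viability after 48 h compound treatment at 37C, 500-1,000 cells/well, read as ATP luminescence with CellTiter-Glo. Primary screens used 11-point (MIPE, 0.78 nM-46 µM) or 8-point (NPC, 0.59 nM-46 µM) final concentrations; follow-up screens used 11-point dilutions.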

[4] = qHTS of pediatric cancer cell lines to identify multiple opportunities for drug repurposing: Primary screen for Rh30 cells (AID 1347107); also: nearly all actives have a fitted effect of over 75% in size; also: potency is read from the fitted curve at half-maximal effect; as to activity change, negative = cytotoxic: % is scaled to controls: 0 for no effect and ±100 for the full control effect
Outline: as §2

[5] = qHTS of pediatric cancer cell lines to identify multiple opportunities for drug repurposing: Confirmatory screen for NB1643 cells (AID 1347109); also: potency is read from the fitted curve at half-maximal effect; nearly all actives have a fitted effect of over 45% in size
Outline: as §2

[6] = qHTS of pediatric cancer cell lines to identify multiple opportunities for drug repurposing: Confirmatory screen for A673 cells (AID 1347110); also: potency is read from the fitted curve at half-maximal effect; nearly all actives have a fitted effect of over 65% in size
Outline: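 qHTS titration format: primary MIPE 0.78 nM-46 µM (11 pts), NPC 0.59 nM-46 µM; confirmation 11 pts. 48 h, CTG luminescence.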

[7] = qHTS of pediatric cancer cell lines to identify multiple opportunities for drug repurposing: Confirmatory screen for SK-N-MC cells (AID 1347111);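 also: potency is read from the fitted curve at half-maximal effect; cells exposed to compound for 48 h before the readout; nearly all actives have a fitted effect of over 70% in size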
Outline: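 SK-N-MC cells at 500-1,000 cells/well in growth media were pre-incubated 5 h, then exposed to compounds at 11-point dilutions for 48 h at 37 degrees C, 5% CO2. Viability was read as CellTiter-Glo luminescence.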

[8] = qHTS of pediatric cancer cell lines to identify multiple opportunities for drug repurposing: Confirmatory screen for BT-12 cells (AID 1347112); also: nearly all actives have a fitted effect of over 55% in size; also: potency is read from the fitted curve at half-maximal effect; as to activity change, negative = cytotoxic: % is scaled to controls: 0 for no effect and ±100 for the full control effect
Outline: as §2

[9] = qHTS of pediatric cancer cell lines to identify multiple opportunities for drug repurposing: Confirmatory screen for LAN-5 cells (AID 1347113); also: nearly all actives have a fitted effect of over 65% in size; also: potency is read from the fitted curve at half-maximal effect
Outline: as §2

[10] = qHTS of pediatric cancer cell lines to identify multiple opportunities for drug repurposing: Confirmatory screen for BT-37 cells (AID 1347117); conditions: BT-37 pediatric cancer cells, viability; activity change, negative = cytotoxic: at 45.9 µM (top of the series); also: potency is read from the fitted curve at half-maximal effect; nearly all actives have a fitted effect of over 55% in size
Outline: as §2

[11] = qHTS of pediatric cancer cell lines to identify multiple opportunities for drug repurposing: Confirmatory screen for control Hh wild type fibroblast cells (AID 1347121);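 also: plate controls were DMSO for no effect and bortezomib for full effect; nearly all actives have a fitted effect of over 70% in size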
Outline: as §2

[12] = qHTS of pediatric cancer cell lines to identify multiple opportunities for drug repurposing: Confirmatory screen for U-2 OS cells (AID 1347122); also: nearly all actives have a fitted effect of over 65% in size; also: potency is read from the fitted curve at half-maximal effect
Outline: as §2

[13] = qHTS of pediatric cancer cell lines to identify multiple opportunities for drug repurposing: Confirmatory screen for SJ-GBM2 cells (AID 1347116); also: nearly all actives have a fitted effect of over 60% in size; also: potency is read from the fitted curve at half-maximal effect;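 as to activity change, negative = cytotoxic: plate controls were DMSO for no effect and bortezomib for full effect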
Outline: (§3)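 Viability measured as metabolically active cells via CellTiter-Glo luminescence following 48 hours of compound exposure, 11-point dilutions in confirmatory testing. 500-1,000 cells/well plated 5 hours before dosing; controls were DMSO and 2.3 µM bortezomib.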

[14] = qHTS of pediatric cancer cell lines to identify multiple opportunities for drug repurposing: Confirmatory screen for TC32 cells (AID 1347118); also: potency is read from the fitted curve at half-maximal effect; nearly all actives have a fitted effect of over 65% in size
Outline: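 Measured quantity: luminescence from CellTiter-Glo, reflecting metabolically active TC32 cells following 48 h of compound. Curves came straight from multi-point titrations, with 8 or 11 points in primary and 11 in confirmatory screening.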

[15] = qHTS of pediatric cancer cell lines to identify multiple opportunities for drug repurposing: Primary screen for Rh41 cells (AID 1347108); also: nearly all actives have a fitted effect of over 70% in size; also: potency is read from the fitted curve at half-maximal effect;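 as to activity change, negative = cytotoxic: luminescence drop marks cytotoxic hits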
Outline: as §1

[16] = qHTS of pediatric cancer cell lines to identify multiple opportunities for drug repurposing: Primary screen for RD cells (AID 1347104); also: nearly all actives have a fitted effect of over 55% in size; also: potency is read from the fitted curve at half-maximal effect;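 as to activity change, negative = cytotoxic: plate controls were DMSO for no effect and bortezomib for full effect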
Outline: as §1

[17] = qHTS of pediatric cancer cell lines to identify multiple opportunities for drug repurposing: Confirmatory screen for DAOY cells (AID 1347114); also: nearly all actives have a fitted effect of over 65% in size; also: potency is read from the fitted curve at half-maximal effect; as to activity change, negative = cytotoxic: % is scaled to controls: 0 for no effect and ±100 for the full control effect
Outline: as §3

[18] = qHTS of pediatric cancer cell lines to identify multiple opportunities for drug repurposing: Confirmatory screen for NB-EBc1 cells (AID 1347115); also: potency is read from the fitted curve at half-maximal effect; nearly all actives have a fitted effect of over 45% in size
Outline: as §2

[19] = qHTS of pediatric cancer cell lines to identify multiple opportunities for drug repurposing: Confirmatory screen for MG 63 (6-TG R) cells (AID 1347119); also: nearly all actives have a fitted effect of over 55% in size; also: potency is read from the fitted curve at half-maximal effect
Outline: as §2

COC(=O)C1C2CC3c4[nH]c5cc(OC)ccc5c4CCN3CC2CC(OC(=O)c2cc(OC)c(OC)c(OC)c2)C1OC (centres undefined)
inactive: Potency [2] | Potency [3] | Potency [4] | Potency [11]
active: Potency [1] 27.3 µM | Potency [5] 5.22 µM | Potency [6] 3.29 µM | Potency [7] 0.369 µM | Potency [8] 2.61 µM | Potency [9] 14.7 µM | Potency [10] 1.47 µM | Potency [12] 20.8 µM

COc1cc2ncnc(Nc3cccc(Br)c3)c2cc1OC
inactive: Potency [4] | Potency [11] | Potency [12]
active: Potency [1] 15.3 µM | Potency [5] 18.5 µM | Potency [6] 14.7 µM | Potency [7] 11.7 µM | Potency [9] 16.5 µM | Potency [13] 3.69 µM | Potency [10] 18.5 µM | Potency [14] 9.27 µM

CC(C)Oc1ccc(C(=O)N[C@H](CNC(=O)CN(C)C)Cc2ccc(-c3cn4cccc([C@H](C)O)c4n3)cc2)cc1Cl
active: Potency [1] 2.43 µM | Potency [15] 1.18 µM
inactive: Potency [3]

O=C(Nc1nnc(-c2ccco2)o1)c1cc(-c2ccccc2)nc2ccccc12
inactive: Potency [3]
active: Potency [1] 30.6 µM | Potency [2] 14.8 µM

Cc1ccc(-n2[nH]c(C)c(N=Nc3cccc(-c4cccc(C(=O)O)c4)c3O)c2=O)cc1C
active: Potency [1] 17.4 µM | Potency [2] 21.1 µM | Potency [15] 18.7 µM
inactive: Potency [3]

N#Cc1ccc(COC[C@H]2O[C@@H](n3c(NCc4ccc(Cl)c(Cl)c4)nc4c(N)ncnc43)[C@@H](O)[C@@H]2O)cc1
inactive: Potency [2] | Potency [3]
active: Potency [1] 6.85 µM

CC(=O)[C@]1(O)Cc2c(O)c3c(c(O)c2[C@@H](O[C@H]2C[C@H](N)[C@@H](O)[C@H](C)O2)C1)C(=O)c1ccccc1C3=O
active: Potency [1] 0.485 µM | Potency [16] 1.05 µM | Potency [2] 0.235 µM | Potency [15] 0.935 µM | Potency [6] 0.0827 µM | Potency [7] 0.522 µM | Potency [8] 4.14 µM | Potency [9] 0.329 µM | Potency [17] 2.08 µM | Potency [18] 0.465 µM | Potency [13] 0.369 µM | Potency [10] 0.329 µM | Potency [14] 0.293 µM | Potency [12] 1.31 µM

Cc1ccc2nc(NCCN)c3ncc(C)n3c2c1
active: Potency [1] 24.3 µM | Potency [2] 18.7 µM | Potency [15] 18.7 µM

CCc1cnn2c(NCc3ccc[n+]([O-])c3)cc(N3CCCC[C@@H]3CCO)nc12
inactive: Potency [4] | Potency [8] | Potency [17] | Potency [11] | Potency [12]
active: Potency [1] 0.0343 µM | Potency [16] 0.0332 µM | Potency [15] 0.0743 µM

CCCCCN=C(N)NN=Cc1c[nH]c2ccc(OC)cc12
active: Potency [1] 9.68 µM
inactive: Potency [3] | Potency [4]

Nc1ncn([C@@H]2O[C@H](CO)[C@@H](O)[C@@H]2O)c(=O)n1
active: Potency [1] 15.3 µM | Potency [16] 5.9 µM | Potency [6] 5.85 µM | Potency [7] 16.5 µM | Potency [8] 18.5 µM | Potency [9] 16.5 µM | Potency [18] 13.1 µM | Potency [10] 16.5 µM
inactive: Potency [2]

N#Cc1c(NC(=O)c2cccc3ccccc23)sc2c1CCCC2
active: Potency [1] 0.485 µM | Potency [6] 0.414 µM | Potency [7] 0.369 µM | Potency [8] 2.33 µM | Potency [10] 0.827 µM | Potency [19] 0.329 µM | Potency [12] 0.657 µM
inactive: Potency [4] | Potency [11]

CC(C)(C)[C@H](NC(=O)c1ccc(N)c(Cl)c1)C(=O)N1CCC[C@@H]1C(=O)N[C@H](C#N)CC(=O)O
inactive: activity change, negative = cytotoxic [1] -19.6% [at 6.18 µM] | activity change, negative = cytotoxic [2] -25.9% [at 4.84 µM] | activity change, negative = cytotoxic [3] -7.94% [at 4.84 µM] | activity change, negative = cytotoxic [4] 14.6% [at 4.84 µM]

FC(F)c1nc2ccccc2n1-c1nc(N2CCOCC2)nc(N2CCOCC2)n1
active: Potency [1] 0.0769 µM | Potency [2] 0.187 µM | Potency [15] 1.48 µM | Potency [7] 0.737 µM | Potency [8] 1.04 µM | Potency [9] 1.47 µM | Potency [10] 1.47 µM | Potency [14] 0.928 µM | Potency [19] 0.928 µM
inactive: Potency [13]

CC(=O)O[C@H]1C[C@@H]2CC[C@H]3[C@H]4C[C@H]([N+]5(C)CCCCC5)[C@@H](OC(C)=O)[C@@]4(C)CC[C@@H]3[C@@]2(C)C[C@H]1N1CCCCC1
inactive: Potency [16] | Potency [2] | Potency [3] | Potency [19] | Potency [12]
active: Potency [7] 3.29 µM | Potency [8] 7.37 µM | Potency [9] 4.14 µM | Potency [10] 3.29 µM

NC(=O)N1CCC(CC(=O)N2CCC([C@H]3c4ncc(Br)cc4CCc4cc(Cl)cc(Br)c43)CC2)CC1
active: Potency [16] 20.9 µM | Potency [2] 18.7 µM | Potency [15] 5.9 µM
inactive: Potency [3]

C=CCNC1=C2C[C@@H](C)C[C@H](OC)[C@@H](O)[C@@H](C)C=C(C)[C@H](OC(N)=O)[C@@H](OC)C=CC=C(C)C(=O)NC(=CC1=O)C2=O
inactive: Potency [8]
active: Potency [16] 0.235 µM | Potency [2] 23.5 µM | Potency [4] 13.2 µM | Potency [15] 3.72 µM | Potency [5] 1.17 µM | Potency [6] 1.17 µM | Potency [7] 2.33 µM | Potency [9] 4.65 µM | Potency [17] 4.65 µM | Potency [18] 7.37 µM | Potency [10] 0.0928 µM | Potency [19] 2.61 µM | Potency [12] 0.414 µM

C[C@H]1C[C@H]2[C@@H]3CCC4=CC(=O)C=C[C@]4(C)[C@@H]3C(=O)C[C@]2(C)[C@@]1(O)C(=O)CO
inactive: Potency [16] | Potency [2] | Potency [3] | Potency [4] | Potency [15]

Cn1cc(-c2cnn3c(N)c(Br)c([C@H]4CCCNC4)nc23)cn1
active: Potency [1] 0.385 µM | Potency [15] 2.35 µM | Potency [5] 1.85 µM | Potency [6] 14.7 µM | Potency [7] 0.827 µM | Potency [9] 5.85 µM | Potency [10] 3.69 µM | Potency [14] 5.85 µM
inactive: Potency [8] | Potency [11]

O=C(O)c1ccc(Nc2ncc3c(n2)-c2ccc(Cl)cc2C(c2c(F)cccc2F)=NC3)cc1
inactive: Potency [3] | Potency [8] | Potency [9] | Potency [11]
active: Potency [16] 29.6 µM | Potency [2] 23.5 µM | Potency [4] 18.7 µM | Potency [6] 10.4 µM | Potency [7] 4.14 µM | Potency [14] 1.47 µM | Potency [12] 4.14 µM
